In PubChem BioAssay AID1159580 (chemical genetic matrix, 2015):
“And” between values parts separate entries of the source, which are not always exact repeats. Identical values can stand only once. Among all 5,500 compounds or so, about 2,000 (36%) were called active. Inconclusive results (about 18%) are left out. No stated cut-off is given here; in the data, active means normalized growth mostly below about 0.91 (no sharp cut-off); inconclusive means no clear call, values can overlap the other calls; inactive means mostly above about 0.92. This is one part of the list.

Test: chemical genetic growth profiling, strain panel (AID 1159580);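 further: tested at 20 µM; growth read once vehicle control cultures reached saturation at 30 °C; 1 = growth at the plate median or of vehicle wells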
Conditions: S. cerevisiae deletion strains, growth OD

Measured: normalized growth

COc1ccc2c(c1)OCc1c-2oc2cc(OC)ccc12
active: locus YAL021C, strain ccr4, stronger effect = lower value 0.901 | locus YAL026C, strain drs2, stronger effect = lower value 0.764 | locus YAL030W, strain snc1, stronger effect = lower value 0.919 | locus YBL061C, strain skt5, stronger effect = lower value 0.864 | locus YBR009C, strain hhf1, stronger effect = lower value 0.737 | locus YBR023C, strain chs3, stronger effect = lower value 0.862 | locus YBR231C, strain swc5, stronger effect = lower value 0.909 | locus YBR279W, strain paf1, stronger effect = lower value 0.894 | locus YCL011C, strain gbp2, stronger effect = lower value 0.792 | locus YCL016C, strain dcc1, stronger effect = lower value 0.858 | locus YDR137W, strain rgp1, stronger effect = lower value 0.415 | locus YDR159W, strain sac3, stronger effect = lower value 0.724 | locus YDR297W, strain sur2, stronger effect = lower value 0.894 | locus YDR335W, strain msn5, stronger effect = lower value 0.857 | locus YDR392W, strain spt3, stronger effect = lower value 0.162 | locus YEL003W, strain gim4, stronger effect = lower value 0.806 | locus YEL061C, strain CIN8 (second series), stronger effect = lower value 0.777 | locus YEL061C, strain CIN8, stronger effect = lower value 0.666 | locus YER015W, strain faa2, stronger effect = lower value 0.9 | locus YER016W, strain bim1, stronger effect = lower value 0.87 | locus YER111C, strain swi4, stronger effect = lower value 0.84 | locus YER155C, strain BEM2 (second series), stronger effect = lower value 0.505 | locus YGL173C, strain kem1, stronger effect = lower value 0.851 | locus YGL240W, strain doc1, stronger effect = lower value 0.756 | locus YGL248W, strain PDE1, stronger effect = lower value 0.84 | locus YGL253W, strain hxk2, stronger effect = lower value 0.866 | locus YHR027C, strain rpn1, stronger effect = lower value 0.916 | locus YHR129C, strain ARP1, stronger effect = lower value 0.779 | locus YHR142W, strain chs7, stronger effect = lower value 0.659 | locus YIL066C, strain RNR3, stronger effect = lower value 0.745 | locus YJL095W, strain BCK1 (second series), stronger effect = lower value 0.761 | locus YJL129C, strain trk1, stronger effect = lower value 0.839 | locus YJL164C, strain tpk1, stronger effect = lower value 0.79 | locus YJL166W, strain qcr8, stronger effect = lower value 0.779
0.542 (active) and 0.952 (inactive): locus YJL095W, strain BCK1, stronger effect = lower value
inactive: locus YBR021W, strain FUR4, stronger effect = lower value 0.946 | locus YBR171W, strain sec66, stronger effect = lower value 0.973 | locus YBR229C, strain ROT2, stronger effect = lower value 0.997 | locus YCL029C, strain bik1, stronger effect = lower value 1 | locus YCL069W, strain vba3, stronger effect = lower value 0.945 | locus YCR088W, strain abp1, stronger effect = lower value 0.945 | locus YDL005C, strain med2, stronger effect = lower value 1.02 | locus YDL035C, strain GPR1, stronger effect = lower value 0.955 | locus YDL040C, strain nat1, stronger effect = lower value 0.988 | locus YDL101C, strain DUN1, stronger effect = lower value 0.915 | locus YDL134C, strain PPH21, stronger effect = lower value 0.908 | locus YDL185W, strain tfp1, stronger effect = lower value 1.05 | locus YDL192W, strain arf1, stronger effect = lower value 1.01 | locus YDR001C, strain nth1, stronger effect = lower value 0.989 | locus YDR069C, strain doa4, stronger effect = lower value 0.959 | locus YDR101C, strain arx1, stronger effect = lower value 0.997 | locus YDR150W, strain NUM1, stronger effect = lower value 0.991 | locus YDR162C, strain NBP2, stronger effect = lower value 0.872 | locus YDR195W, strain ref2 1.08 | locus YDR318W, strain mcm21, stronger effect = lower value 0.988 | locus YDR334W, strain swr1, stronger effect = lower value 1.01 | locus YDR388W, stronger effect = lower value 1 | locus YDR502C, strain sam2, stronger effect = lower value 0.985 | locus YEL037C, strain rad23, stronger effect = lower value 0.986 | locus YER110C, stronger effect = lower value 0.995 | locus YER155C, strain BEM2, stronger effect = lower value 0.941 | locus YFR010W, strain ubp6, stronger effect = lower value 0.942 | locus YGL078C, strain dbp3, stronger effect = lower value 1.03 | locus YGL086W, strain mad1, stronger effect = lower value 0.947 | locus YGL167C, strain pmr1, stronger effect = lower value 0.977 | locus YGL227W, strain vid30, stronger effect = lower value 0.935 | locus YGR078C, strain PAC10, stronger effect = lower value 0.943 | locus YGR135W, strain pre9, stronger effect = lower value 1.01 | locus YGR252W, strain gcn5, stronger effect = lower value 0.967 | locus YHR013C, strain ard1, stronger effect = lower value 0.975 | locus YHR030C, strain SLT2, stronger effect = lower value 0.966 | locus YHR079C, strain IRE1 (second series), stronger effect = lower value 1 | locus YHR079C, strain IRE1, stronger effect = lower value 0.951 | locus YHR094C, strain hxt1, stronger effect = lower value 1.02 | locus YHR200W, strain rpn10, stronger effect = lower value 1.01 | locus YIL073C, strain SPO22, stronger effect = lower value 1.18 | locus YIL125W, strain kgd1, stronger effect = lower value 0.996 | locus YIR030C, strain dcg1, stronger effect = lower value 1 | locus YJL092W, strain hpr5, stronger effect = lower value 0.943 | locus YJL115W, strain asf1, stronger effect = lower value 0.995 | locus YJL134W, strain LCB3, stronger effect = lower value 1.01 | locus YJL154C, strain vps35, stronger effect = lower value 1 | locus YJL168C, strain set2, stronger effect = lower value 1.01 | locus YJR043C, strain POL32, stronger effect = lower value 0.953 | locus YJR066W, strain TOR1, stronger effect = lower value 0.876
